SW480 rereplic: A quantitative high throughput screen for small molecules that induce DNA re-replication in SW480 colon adenocarcinoma cells; Potency, µM (highest dose often 46.1 µM), hits mostly activators; 340,000 compounds, 1.8% hits; SW480 DNA re-replication, Hoechst DNA content imaging, 48 h; note: nearly all actives have a fitted effect of over 55% in size
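250 cells/well; 23 nL cpd via pin tool; 48 hr, 37 C, 5% CO2; Hoechst 40 min; imager read of total nuclear intensity, ex 405/em 500-530 nm.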
MCF10A rerep: A quantitative high throughput screen for small molecules that induce DNA re-replication in MCF 10a normal breast cells. MCF 10A DNA re-replication, Hoechst nuclear intensity, 48 h. Potency, µM (doses to about 46.1 µM), most hits filed as activators. 350,000 compounds, 2.9% hits. AID 624296, 2012; note: nearly all actives have a fitted effect of over 50% in size
S-ASM inh: Inhibitors of Secretory Acid Sphingomyelinase (S-ASM): qHTS. Sphingomyelin phosphodiesterase (Homo sapiens), P17405. placental ASM, HMU-PC fluorogenic substrate, 60 min. Potency, µM (top dose mostly 57.5 µM), usual class: inhibitors. 340,000 compounds, 0.006% hits
Target sequence (P17405 47-631 limits assumed): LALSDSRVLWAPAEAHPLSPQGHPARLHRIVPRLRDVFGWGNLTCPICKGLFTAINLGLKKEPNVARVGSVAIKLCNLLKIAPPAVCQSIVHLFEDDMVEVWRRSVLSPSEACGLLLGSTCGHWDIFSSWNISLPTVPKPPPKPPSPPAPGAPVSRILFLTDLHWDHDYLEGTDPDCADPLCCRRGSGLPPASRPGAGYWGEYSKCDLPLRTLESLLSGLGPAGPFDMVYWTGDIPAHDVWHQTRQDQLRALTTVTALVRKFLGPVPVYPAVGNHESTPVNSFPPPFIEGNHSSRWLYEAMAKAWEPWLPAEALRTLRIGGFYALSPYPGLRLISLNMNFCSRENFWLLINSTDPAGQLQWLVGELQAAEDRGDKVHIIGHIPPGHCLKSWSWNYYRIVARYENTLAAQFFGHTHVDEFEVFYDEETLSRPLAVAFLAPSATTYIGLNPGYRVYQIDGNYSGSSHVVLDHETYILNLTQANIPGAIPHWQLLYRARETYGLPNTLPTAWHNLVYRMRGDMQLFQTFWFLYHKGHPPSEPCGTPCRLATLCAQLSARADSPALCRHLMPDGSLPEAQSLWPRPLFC
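Human placenta-derived ASM enzyme was preincubated with compound for 10 minutes at room temperature, then given fluorogenic substrate HMU-PC0 (9 uM final) for 60 minutes at 37 °C; a pH 10 stop preceded fluorescence reading at Ex 386/Em 447 nm.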
KB-3-1 tox: qHTS assay for MDR1-selective chemotherapeutics: Primary screen using the parental adenocarcinoma cell KB-3-1; KB-3-1 viability, CellTiter-Glo ATP luminescence, 72 h; Potency, µM (doses to about 46.1 µM), hits mostly cytotoxic; 400,000 compounds, 1.4% hits; note: nearly all actives have a fitted effect of over 60% in size
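Using CellTiter-Glo luminescence, growth of non-resistant KB-3-1 adenocarcinoma cells is assessed 72 h after pin-tool compound addition at 37 °C. Normalized responses across the concentration series yield fitted curves.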
KB-V1 cytotox: qHTS assay for MDR1-selective chemotherapeutics: Primary screen using the drug-selected MDR subline cells KB-V1; KB-V1 MDR cells viability, CellTiter-Glo, 72 h; 400,000 compounds, 3.4% hits; Potency, µM (titrated, usually from 46.1 µM), actives largely listed as cytotoxic; note: nearly all actives have a fitted effect of over 60% in size
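Potencies derive from concentration-effect curves fitted to normalized luminescence (CellTiter-Glo) of KB-V1 cells treated for 72 h at 37 degrees C in phenol-red-free DMEM containing 10% FBS.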
Giardia kill: Small Molecules that selectively kill Giardia lamblia: qHTS | activity change, % at 7.66 µM, hits read low | AID 540267, 2011 | Giardia lamblia trophozoite viability | 340,000 compounds, 0.15% hits; in the data active = activity change below about -80%; inconclusive = between about -30% and that limit;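 note: parasites exposed to compound for two days anaerobically before the ATP read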
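Giardia lamblia trophozoites (100 cells/well) were incubated with compounds for 48 h at 37 deg C under anaerobic conditions. Viability was read as ATP content by one-step luminescence after 15-30 min at room temperature.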
A number is an active result; 0 = inactive; ? = inconclusive; - = no result shown. An excerpt weighted towards active compounds, which were near 6.9% of everything screened. Unless noted, calls come from the whole dose curve; as a rule, active = well fitted curve in the direction sought with a large enough effect; inconclusive = small, poorly fitted or top-dose-only effect, or another doubt; inactive = no such curve, though single readings can be large; an effect the other way counts as inactive or inconclusive.

SMILES | SW480 rereplic | MCF10A rerep | S-ASM inh | KB-3-1 tox | KB-V1 cytotox | Giardia kill
Cc1onc(-c2ccccc2)c1C(=O)OCCOc1ccccc1F | 0 | 0 | 0 | 0 | ? | 0
OC(CON=C1c2ccccc2-c2ccccc21)CN1CCNCC1 (centres undefined) | 0 | ? | 0 | ? | 0 | 0
COc1cccc(C2CC(=O)Nc3cc(OC)c(OC)cc32)c1 (centres undefined) | ? | 0 | 0 | 0 | 0 | 0
Cc1ccccc1-c1noc(-c2ccc(NCc3cccnc3)c([N+](=O)[O-])c2)n1 | - | - | - | 0 | 0 | -
CC(=O)Nc1ccc(/C=C/c2ccnc3ccccc23)cc1 | - | - | - | 0 | 0 | -
Cn1c(=O)[nH]c(=O)c2c1nc(N1CCCC1)n2CCCSc1nnnn1-c1ccccc1 | 0 | ? | 0 | 0 | 6.5µM | ?
NCCc1c(C(=O)O)[nH]c2ccc([N+](=O)[O-])cc12 | 0 | 0 | 0 | ? | 10.3µM | 0
COC(=O)[C@@]12C[C@@H](CC(=O)N3CCCC3)C(=O)N(Cc3cccc4ccccc34)C1=CCC(C)(C)C2 | - | - | - | ? | 13µM | -
COc1ccc(/C=N/NC(=O)c2cccc([N+](=O)[O-])c2)cc1OS(=O)(=O)c1ccc(C)cc1 | ? | ? | 0 | ? | 20.6µM | 0
FC(F)(F)c1cccc(Cn2nnnc2-c2cccc(C(F)(F)F)c2)c1 | 0 | ? | 0 | 0 | 15µM | 0
CC(C)(C)c1ccc(C(=O)CC(Sc2ccc(Cl)cc2)C(=O)O)cc1 (centres undefined) | ? | 23µM | 0 | ? | ? | 0
COC(=O)c1ccc(OC)c(CN2CCCN(Cc3ccc(C)cc3)S2(=O)=O)c1 | - | - | - | 0 | 0 | -
CCOC(=O)C1=C(C)NC2=C(C(=O)CC(c3ccc(OC)c(OC)c3)C2)C1c1ccc(C)o1 (centres undefined) | 0 | 0 | 0 | 0 | 18µM | 0
CCCN1CNc2c(c(=O)[nH]c(=S)n2CCc2cc(Cl)ccc2Cl)C1 | - | - | - | - | - | 0
CN(C)CCOC(=O)CCc1ccccc1 | 0 | 0 | 0 | 0 | 0 | 0
Fc1ccccc1-c1ccc(-c2nc3ccc(Cl)cn3c2Nc2ccc(Cl)cc2)o1 | - | - | - | - | - | 0
CCOc1ccc(NC(=O)CN(C)C(=O)c2ccccc2OCc2c(C)noc2C)cc1OCC | 0 | 0 | 0 | 0 | 0 | 0
Cc1cc(Cl)c2c(c1)[C@]1(C(=O)N2)[C@@H]2C(=O)N(Cc3ccccc3)C(=O)[C@@H]2[C@@H]2CCCN21 | 0 | 0 | 0 | ? | ? | 0
CCCCCCSc1ccc(-c2nc3cc(C)ccn3c2NC2CCCCC2)cc1 | 0 | 18µM | 0 | ? | ? | 0
O=C(O)c1ccc(CNCc2ccc(Cl)cc2)s1 | - | - | - | 0 | ? | -
CCOc1ccccc1CN1CCN(CC2=Cc3cc(OC)ccc3OC2)CC1CCO (centres undefined) | 0 | 0 | 0 | ? | ? | 0
CSCCC(NC(=O)COc1ccccc1)C(=O)N(C)CC(=O)Nc1ccc(Cl)cc1 (centres undefined) | 0 | 0 | 0 | 0 | 3.7µM | 0
Cc1ccc(C)c(N2CCN(C(=O)c3ccc4c(c3)c(C)c(C)n4C)CC2)c1 | ? | 5.17µM | 0 | ? | 0 | 0
Fc1ccc(-n2ncc3c(Nc4ccc(Oc5ccc(Cl)cc5)cc4)ncnc32)cc1 | - | - | - | 0 | 0 | -
COc1ccc(C(=O)NC(c2ccc(OC)c(OC)c2)c2cc(Cl)c3cccnc3c2O)cc1 (centres undefined) | - | - | - | 0 | 0 | -
SMILES | SW480 rereplic | MCF10A rerep | S-ASM inh | KB-3-1 tox | KB-V1 cytotox | Giardia kill
O=C(CCN1C(=O)c2ccccc2C1=O)N1CCN(Cc2ccc(Cl)cc2Cl)CC1 | 0 | 0 | 0 | 0 | 14.6µM | 0
Cc1ccnc(NC(=S)N2CCN(c3ccc(C#N)cc3)CC2)c1 | - | - | - | 0 | 0 | -
O=C(NCCc1ccccc1)c1ccc(CSc2nc3ccncc3n2Cc2ccccc2F)cc1 | - | - | - | 0 | 0 | -
CCOC(=O)c1ccc(NC(=O)CSc2ccc3ccccc3n2)cc1 | - | - | - | 0 | 0 | -
CCN1CCN(C(=O)c2ccc3c(c2)N(Cc2ccc(C)cc2)CCS3)CC1 | ? | 0 | 0 | 0 | 0 | 0
COc1ccc(OC)c(CN2C(=O)c3ccccc3C2c2nnnn2-c2ccc3c(c2)OCCO3)c1 (centres undefined) | - | - | - | 4.61µM | 0 | -
CCCOc1cc(C)c(S(=O)(=O)NCCOC)cc1C | 0 | 0 | 0 | 0 | 18µM | 0
Cc1cc(N)cc(C)c1-c1c(Br)cc(N)cc1Br | ? | ? | 0 | 13µM | 16µM | 0
Cn1c(=O)cc(OCC(=O)N2CCN(c3ccc(F)cc3)CC2)c2ccccc21 | - | - | - | 0 | ? | -
COc1cccc(NC(=O)c2nnn(Cc3cccc(C(F)(F)F)c3)c2N)c1 | - | - | - | 0 | 0 | -
CCOc1ccccc1NC(=O)Cn1c(=O)n(Cc2ccc(C(=O)NCCCOC)cc2)c(=O)c2ccccc21 | - | - | - | 0 | 0 | -
O=C(N/N=C/c1cn(-c2ccccc2)nc1-c1cccs1)c1ccccc1F | ? | ? | 0 | ? | 21µM | 0
CC1=C(C)CC(C(=O)NC2CCN(C(C)C)CC2)C(C(=O)O)C1 (centres undefined) | 0 | 0 | 0 | 0 | 0 | 0
CN(CC(=O)Nc1cccc(Cl)c1)S(=O)(=O)c1ccc2[nH]c3c(c2c1)CCCC3 | - | - | - | 0 | 0 | -
NS(=O)(=O)c1ccc(CCNC(=O)c2ccc3nc(Cc4ccccc4)oc3c2)cc1 | - | - | - | 0 | 0 | -
C[C@@H]1CN([C@H](C)CO)C(=O)CCCn2nncc2CO[C@@H]1CN(C)S(=O)(=O)c1ccccc1F | - | - | - | 0 | 0 | -
CCOC(=O)N1CCC(Nc2nc3ccccc3nc2NS(=O)(=O)c2ccc(Cl)cc2)CC1 | 0 | 0 | 0 | ? | 14.6µM | 0
COc1cc2sc3ccc(-c4ccc(CN5CCOCC5)cc4)cc3c(=O)c2cc1OC | 0 | 6.51µM | 0 | ? | 13µM | ?
Cc1ccc(NC(=O)c2cc3ccccn3n2)cc1F | - | - | - | 0 | 0 | -
C=CCN(CC=C)S(=O)(=O)c1ccc2nc(NC(=O)C3CCCO3)sc2c1 (centres undefined) | ? | ? | 0 | ? | 8.2µM | 0
CCCOc1ccc(C2C(C(=O)/C=C/c3ccco3)=C(O)C(=O)N2CCN2CCOCC2)cc1OC (centres undefined) | 0 | 0 | 0 | 0 | 0 | 0
Cn1c(N)c(C(=O)COC(=O)c2ccc(Cl)c(S(=O)(=O)N3CCCCC3)c2)c(=O)n(C)c1=O | 0 | ? | 0 | 0 | 21µM | 0
COc1ccc(-n2c(NC(=O)c3ccco3)c(C#N)c3nc4ccccc4nc32)cc1 | 18.4µM | 8.2µM | 0 | ? | 20.6µM | 0
O=C(N/N=C/c1sc(N2CCOCC2)nc1-c1ccccc1)c1cccc(S(=O)(=O)N2CCCC2)c1 | 0 | 15µM | 0 | 3.7µM | ? | 0
Cc1cc2[nH]c(=O)c(=O)[nH]c2cc1S(=O)(=O)N1CCN(c2cccc(Cl)c2)CC1 | 0 | 0 | 20µM | 0 | ? | 0
O=[N+]([O-])C(=C1SCCS1)C(=C(Cl)Cl)N1CCCCC1 | 0 | 0 | 0 | 0 | 0 | 0
CC(C)OCCCn1c(=N)c(C(N)=S)cc2c(=O)n3ccccc3nc21 | 5.8µM | 9.2µM | 0 | 0 | ? | 0
CCOc1ccc(-c2c(C)nn3c(C)c(C(=O)NCc4ccc(Cl)cc4)cnc23)cc1OCC | - | - | - | 0 | 0 | -
CCOc1ccc(/C=C2\C(=O)c3ccccc3OC2c2ccccc2)cc1 (centres undefined) | ? | 5.2µM | 0 | ? | 16µM | 0

Assay outcomes: PubChem, National Center for Advancing Translational Sciences (NCATS)
